# In the supplement of paper PMC9135407:
# Values joined by “and” are separate entries in the source; they are usually repeats but may differ in a detail not shown here. Equal entries are not always repeated. Structures can show the parent of a compound that is named as a salt. Out of some 5,800 compounds screened, about 620 (11%) showed activity. What follows is part of a selection rich in actives, with near analogues and random picks from the rest. A number with no mark means an inactive call.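 The calls were made as follows: active = score above a cut-off or among the top three wells of a plate; in these data no inactive exceeds 0.85.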
# Test system: primary human hepatic stellate cells (donor 1)
# Assay: scaled lipid accumulation score (0 = DMSO-like, 1 = nortriptyline-like); higher = stronger HSC inactivation (lipid re-accumulation), active = hit call of the paper
# Conditions: 48 h
# Protocol: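 Primary lipid accumulation screen in primary human hepatic stellate cell myofibroblasts (donor 1, passage 8) in 384-well plates. 100 nL of library compound was pin-transferred into 30 µL medium in duplicate, and cells were treated for 48 h. The 'Scaled' score combines distance from plate baseline, toxicity and reproducibility penalties, and is normalised to nortriptyline (positive) and DMSO (negative) controls on each plate. A hit is defined as scaled >0.85 or among the top 3 wells per plate.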
# [1] = library stock concentration: 3.33 mM
# [2] = library stock concentration: 10 mM
# [3] = library stock concentration: 1 mM
# [4] = library stock concentration: 80 uM
# [5] = library stock concentration: 400 uM
# [6] = library stock concentration: 2 mM
smiles,measurement,setting,value
Cc1ccc(Sc2cncc3sc(C(N)=O)cc23)cc1,scaled lipid accumulation score,[1],0.183
same,scaled lipid accumulation score,[2],0.478 and 0.373
CCOC(=O)CCC(=O)O[C@H]1[C@H](O[C@@H]2[C@@H](C)[C@H](O[C@H]3C[C@@](C)(OC)[C@@H](O)[C@H](C)O3)[C@@H](C)C(=O)O[C@H](CC)[C@@](C)(O)[C@H](O)[C@@H](C)C(=O)[C@H](C)C[C@@]2(C)O)O[C@H](C)C[C@@H]1N(C)C [Erythromycin ethylsuccinate],scaled lipid accumulation score,library stock concentration: 2.3 mM,≤ -0.001
same,scaled lipid accumulation score,[2],≤ 0
CCOC(=O)CCC(=O)O[C@H]1[C@H](O[C@@H]2[C@@H](C)[C@H](O[C@H]3C[C@@](C)(OC)[C@@H](O)[C@H](C)O3)[C@@H](C)C(=O)O[C@H](CC)[C@@](C)(O)[C@H](O)[C@@H](C)C(=O)[C@H](C)C[C@@]2(C)O)O[C@H](C)C[C@@H]1N(C)C [Eryped],scaled lipid accumulation score,[2],≤ 0
"Nc1c2c(nc3ccccc13)CCCC2 [9-Amino-1,2,3,4-tetrahydroacridine hydrochloride]",scaled lipid accumulation score,[2],0.401
Nc1c2c(nc3ccccc13)CCCC2,scaled lipid accumulation score,library stock concentration: 9.7 mM,0.039
Cl.Cl.c1ccc2c(NCCCCCCCNc3c4c(nc5ccccc35)CCCC4)c3c(nc2c1)CCCC3 [bis(7)-Tacrine],scaled lipid accumulation score,[3],1.11 (active)
Nc1c2c(nc3ccccc13)CCCC2 [Tacrine hydrochloride],scaled lipid accumulation score,[2],0.064
Nc1c2c(nc3ccccc13)CCCC2 [Tacrine (hydrochloride)],scaled lipid accumulation score,[3],0.026
Nc1c2c(nc3ccccc13)CCCC2O (stereo not drawn) [Hydroxytacrine maleate],scaled lipid accumulation score,library stock concentration: 9.3 mM,≤ -0.006
same,scaled lipid accumulation score,[2],0.056
"CCCCCC(=O)CC[C@H]1C=CC(=O)[C@@H]1C/C=C\CCCC(=O)O [13,14-dihydro-15-keto Prostaglandin A2]",scaled lipid accumulation score,[3],≤ 0
CCCCC[C@H](O)/C=C/[C@H]1C2CC(CO2)[C@@H]1C/C=C/CCCC(=O)O (stereo partly drawn),scaled lipid accumulation score,[3],≤ 0
CCCCC[C@](C)(O)/C=C/[C@@H]1[C@@H](C/C=C\CCCC(=O)O)[C@@H](O)C[C@H]1O [15(S)-15-methyl Prostaglandin F2.alpha.],scaled lipid accumulation score,[3],≤ 0
"CCCCC/C=C\C/C=C\CC1OC1C/C=C\CCCC(=O)O (stereo not drawn) [8,9-Epoxyeicosatrienoic acid]",scaled lipid accumulation score,library stock concentration: 100 uM,≤ -0.021
CNC(=O)c1cc(Oc2ccc(NC(=O)Nc3ccc(Cl)c(C(F)(F)F)c3)cc2)ccn1 [Sorafenib Tosylate],scaled lipid accumulation score,[1],0.005
same,scaled lipid accumulation score,[2],≤ 0
CNC(=O)c1cc(Oc2ccc(NC(=O)Nc3ccc(Cl)c(C(F)(F)F)c3)cc2)ccn1 [Sorafenib],scaled lipid accumulation score,[1],≤ 0
same,scaled lipid accumulation score,[2],≤ 0
CNC(=O)c1cc(Oc2ccc(NC(=O)Nc3ccc(Cl)c(C(F)(F)F)c3)c(F)c2)ccn1 [Regorafenib],scaled lipid accumulation score,[4],≤ -0.016
same,scaled lipid accumulation score,[5],0.033
same,scaled lipid accumulation score,[6],≤ -0.016
same,scaled lipid accumulation score,[2],≤ -0.016
"CNC(=O)c1cc(Oc2ccc(NC(=O)Nc3ccc(Cl)c(C(F)(F)F)c3)cc2)ccn1 [Sorafenib  (Nexavar, BAY43-9006) (0.4 mM)]",scaled lipid accumulation score,[5],0.021
CNC(=O)c1cc(Oc2ccc(NC(=O)Nc3ccc(Cl)c(C(F)(F)F)c3)cc2)ccn1,scaled lipid accumulation score,[4],0.04
same,scaled lipid accumulation score,[5],0.075
same,scaled lipid accumulation score,[6],≤ 0
same,scaled lipid accumulation score,[2],0.672
CNC(=O)c1cc(Oc2ccc(NC(=O)Nc3ccc(Cl)c(C(F)(F)F)c3)c(F)c2)ccn1 [Regorafenib (BAY 73-4506)],scaled lipid accumulation score,[1],≤ 0
same,scaled lipid accumulation score,[2],≤ 0
"CNC(=O)c1cc(Oc2ccc(NC(=O)Nc3ccc(Cl)c(C(F)(F)F)c3)cc2)ccn1 [Sorafenib (Nexavar, BAY43-9006) (10 mM)]",scaled lipid accumulation score,[2],1.21 (active)
"CNC(=O)c1cc(Oc2ccc(NC(=O)Nc3ccc(Cl)c(C(F)(F)F)c3)cc2)ccn1 [Sorafenib  (Nexavar, BAY43-9006) (2 mM)]",scaled lipid accumulation score,[6],0.299
